# PubChem BioAssay (NCATS)
# Records with an inconclusive call do not appear. Where a call stands in place of a potency, no number is given. Calls of active or inactive are those of the source. The call rests on the fitted dose curve; in most records, active means well fitted curve in the direction sought with a large enough effect; inconclusive means small, poorly fitted or top-dose-only effect, or another doubt; inactive means no such curve, though single readings can be large; an effect the other way counts as inactive or inconclusive.
# What was measured:
# [1] = molecular target: Glutathione peroxidase 1 (Homo sapiens) (UniProt P07203); experiment: Primary qHTS Assay for Inhibitors of Recombinant Selenoprotein Glutathione Peroxidase 1 (GPX1) (AID 1845191); further: nearly all actives have a fitted effect of over 65% in size
# How it was run: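 GPX1 10 nM, GR 100 nM, GSH 1 mM, NADPH 0.5 mM, CHP 0.5 mM (final). 30-min cpd preincubation, RT. Ex340/Em450 read t=0, t=15 min.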
# [2] = molecular target: Phospholipid hydroperoxide glutathione peroxidase GPX4 (Homo sapiens) (UniProt P36969); experiment: Primary qHTS Assay for Inhibitors of Recombinant Selenoprotein Glutathione Peroxidase 4 (GPX4) (AID 1845192); further: nearly all actives have a fitted effect of over 65% in size; further: potency means the concentration at half of the fitted maximal effect
# How it was run: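 qHTS, GR-coupled: GPX4 200 nM + cpd 30 min RT → GSH 1 mM, NADPH 0.5 mM, GR 100 nM → CHP 0.5 mM start; fluor 340/450 at t0 and t15 min; no-enzyme wells as control.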
# [3] = molecular target: Luciferin 4-monooxygenase (Photinus pyralis) (UniProt P08659); experiment: Primary firefly luciferase (FLuc) qHTS assay for identification of artifact compounds. (AID 1845220); further: nearly all actives have a fitted effect of over 60% in size
# How it was run: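 qHTS, 15 min compound preincubation with substrate (10 uM luciferin, 10 uM ATP) at RT, then 10 nM FLuc; 5 min; luminescence; % inhibition vs no-enzyme/DMSO controls, 4-parameter Hill fit.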
# [4] = Primary fluorescence-based thiol-reactive (MSTI) qHTS assay for identification of artifact compounds. (AID 1845221); further: nearly all actives have a fitted effect of over 65% in size; further: potency means the concentration at half of the fitted maximal effect
# How it was run: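 A multi-concentration qHTS design tested compounds against 4 uM MSTI, pH 7.4 phosphate-buffered saline. Plates were protected from light for 1 h at room temperature before imaging fluorescence.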
# [5] = system: Nanoluciferase (engineered Oplophorus gracilirostris luciferase); experiment: Primary Nanoluciferase (NLuc) qHTS assay for identification of artifact compounds. (AID 1845222); further: series mostly up to about 54 µM
# How it was run: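 Luminescence read-out of secreted NLuc in S16 cell conditioned medium (1:55); compounds tested with 15 min RT preincubation, then Nano-Glo substrate 1:100, 5 min. % inhibition vs no-enzyme and DMSO controls, 4-parameter Hill fit.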
# Chain of Phospholipid hydroperoxide glutathione peroxidase GPX4 (Homo sapiens) (P36969 whole entry, looked up): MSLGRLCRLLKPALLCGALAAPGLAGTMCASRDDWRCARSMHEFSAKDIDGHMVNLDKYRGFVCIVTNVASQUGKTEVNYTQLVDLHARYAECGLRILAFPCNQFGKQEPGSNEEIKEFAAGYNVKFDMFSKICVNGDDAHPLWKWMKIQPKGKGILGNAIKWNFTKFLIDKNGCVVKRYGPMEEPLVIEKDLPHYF
# Chain of Glutathione peroxidase 1 (Homo sapiens) (P07203 whole entry, looked up): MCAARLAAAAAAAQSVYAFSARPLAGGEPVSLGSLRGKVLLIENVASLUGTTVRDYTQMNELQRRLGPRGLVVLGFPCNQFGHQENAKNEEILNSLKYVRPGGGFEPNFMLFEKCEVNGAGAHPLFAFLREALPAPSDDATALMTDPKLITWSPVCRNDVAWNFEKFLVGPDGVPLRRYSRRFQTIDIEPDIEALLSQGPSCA
Compound,Potency [1],Potency [2],Potency [3],Potency [4],Potency [5]
CCCNC(=O)Nc1ccc(Oc2ncnc3cc(OC)c(OC)cc23)cc1Cl,inactive,inactive,inactive,inactive,inactive
Nc1cc(C(F)(F)F)c(-c2cc(N3CCOCC3)nc(N3CCOCC3)n2)cn1,inactive,inactive,inactive,inactive,inactive
CC1(C)CCC(c2ccc(Cl)cc2)=C(CN2CCN(c3ccc(C(=O)NS(=O)(=O)c4ccc(N[C@H](CCN5CCOCC5)CSc5ccccc5)c(S(=O)(=O)C(F)(F)F)c4)cc3)CC2)C1,inactive,10.1 µM (active),inactive,inactive,inactive
CNC(=O)c1c(F)cccc1Nc1nc(Nc2cc3c(cc2OC)CCN3C(=O)CN(C)C)nc2[nH]ccc12,inactive,inactive,inactive,1.06 µM (active),inactive
CCCCCCCCCC(=O)N[C@@H](Cc1c[nH]c2ccccc12)C(=O)N[C@H](CC(N)=O)C(=O)N[C@@H](CC(=O)O)C(=O)N[C@@H]1C(=O)NCC(=O)N[C@@H](CCCN)C(=O)N[C@@H](CC(=O)O)C(=O)N[C@H](C)C(=O)N[C@@H](CC(=O)O)C(=O)NCC(=O)N[C@H](CO)C(=O)N[C@@H]([C@@H](C)CC(=O)O)C(=O)N[C@@H](CC(=O)c2ccccc2N)C(=O)O[C@@H]1C,inactive,inactive,inactive,inactive,inactive
CS(=O)(=O)N1CCN(Cc2cc3nc(-c4cccc5[nH]ncc45)nc(N4CCOCC4)c3s2)CC1,inactive,inactive,inactive,inactive,inactive
Nc1nc(Nc2ccc(S(N)(=O)=O)cc2)nn1C(=O)c1c(F)cccc1F,inactive,inactive,inactive,inactive,inactive
